# From PubChem BioAssay AID493005 (National Center for Advancing Translational Sciences (NCATS), 2010)
# The campaign covered roughly 340,000 compounds. Fewer than 10 were called active. Calls follow the shape of the dose curve; as a rule, active = well fitted inhibition curve with a large enough effect in the main read-out, with a control signal flat (not every such curve was filed as active); inconclusive = small, poorly fitted or top-dose-only effect, or effect the other way, or a change in a side signal; inactive = no such curve, though single readings can be large or run the other way. The list is a sample of the results.
# Molecular target: Tumor susceptibility gene 101 protein (Homo sapiens) (UniProt Q99816)
# Sequence (Q99816 whole entry, looked up): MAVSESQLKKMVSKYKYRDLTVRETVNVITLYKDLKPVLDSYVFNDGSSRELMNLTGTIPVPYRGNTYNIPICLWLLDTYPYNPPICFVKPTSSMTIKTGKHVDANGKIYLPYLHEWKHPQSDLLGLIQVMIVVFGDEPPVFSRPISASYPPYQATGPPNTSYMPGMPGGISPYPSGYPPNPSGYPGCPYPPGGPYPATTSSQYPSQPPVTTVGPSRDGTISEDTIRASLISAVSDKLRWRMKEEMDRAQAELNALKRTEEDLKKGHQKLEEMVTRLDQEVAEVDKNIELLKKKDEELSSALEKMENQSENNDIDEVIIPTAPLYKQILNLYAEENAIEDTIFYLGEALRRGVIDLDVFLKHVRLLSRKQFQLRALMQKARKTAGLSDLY
# Assay: qHTS Assay for Iinhibitors of HIV-1 Budding by Blocking the Interaction of PTAP/TSG101; also: % of control where 0% means no effect
# Conditions: Fluorescence polarization, FITC-PTAP peptide / Tsg101 binding; series mostly up to 115 µM; activity change, negative = inhibition: at the top concentration
# Text: NIH Molecular Libraries Probe Production Network [MLPCN] NIH Chemical Genomics Center [NCGC] MLPCN Grant: 1 R03 MH087464-01A1 PI Name: Dr. Eric Freed, NCI NCGC Assay Overview: Stages of the HIV-1 replication cycle, specifically virus assembly and release, provide underexploited targets for the development of novel antiviral inhibitors. The late stages of HIV-1 replication are mediated by the Gag precursor protein, Pr55Gag. Expression of Pr55Gag is both necessary and sufficient for the production of virus-like particles from Gag-expressing cells. The Gag protein hijacks key host proteins involved in endocytic machinery of the host cell to promote endosomal processing and viral budding. The budding process requires a direct interaction between a […] (PTAP) motif in the p6 domain of Gag and the cellular endosomal sorting protein known as Tsg101. In this way, the Gag PTAP motif promotes the host cells to recruit viral particles to the plasma membrane where the new viral particles are released, effectively turning the host cells into viral factories. A fluorescence anisotropy assay has been developed to quantitatively measure the PTAP-Tsg101 interaction which can be used to screen for inhibitors of this interaction.
# NCGC Assay Protocol Summary: Two uL of the Tsg101 binding domain in buffer (10 mM HEPES pH 7.5; 0.15 M NaCl, 0.01% Tween 20; 3 mM EDTA;0.1 mM TCEP) was dispensed into Greiner black MB 1536-well plates (final concentration 10 uM). Then, 23 nL of compounds or DMSO were delivered to each well using a pin tool. Finally, 2 uL of a FITC-labeled peptide containing the PTAP motif (1) in the same buffer was dispensed (50 nM final concentration) and the binding was allowed to proceed for 20 min. at r.t. Fluorescent polarization was determined using FITC excitation and polarized emission filters on a Perkin Elmer Viewlux. Keywords: Tsg101, PTAP, Gag, HIV, fluorescent polarization, MLSMR, MLPCN, NIH Roadmap, qHTS, NCGC
row,Compound,"activity change, negative = inhibition"
1,O=[N+]([O-])c1ccc(C=Nc2ccc(Cl)cc2Cl)s1,-15% (inactive)
2,CCOC(=O)c1nnn(-c2nonc2-n2cccc2)c1CN1CCC(C(=O)OCC)CC1,-0.451% (inactive)
3,C=CCc1cccc2cc(C(=O)Nc3ccc(NC(C)=O)cc3)c(=O)oc12,1.25% (inactive)
4,CCOC(=O)[C@@H]1[C@H]2COc3cc(OC)ccc3[C@H]2N2C(=O)N(c3ccc(F)cc3)C(=O)[C@]12C,0.494% (inactive)
5,O=C(Cc1ccccc1)Nc1c(Cl)ccc2nsnc12,0.701% (inactive)
6,CC(=O)c1ccc(NC(=O)C2CC(=O)Nc3nc4ccccc4n32)cc1 (configuration not stated),0.727% (inactive)
7,CCOc1ccc(NC(=O)C/C(C)=N/NC(=O)Cc2cccs2)cc1,-5.5% (inactive)
8,CN(CC(=O)NCCN1CCOCC1)S(=O)(=O)c1ccc(F)cc1,-0.493% (inactive)
9,C/C(=N\NC(=O)CCn1nc(C)cc1C)C(C)(C)C,-0.95% (inactive)
10,O=C(Cc1ccc(NC(=O)C2CCCN(C(=O)CCc3ccccc3)C2)cc1)Nc1ccc(C(=O)N2CCOCC2)cc1 (configuration not stated),-0.0955% (inactive)
11,COc1ccc(-c2nc3c(s2)CCc2onc(-c4ccc(OC)cc4)c2-3)cc1,-0.28% (inactive)
12,CC(=O)Nc1ccc(S(=O)(=O)N(CCc2ccccc2)CC(=O)N/N=C/c2ccc(C(=O)O)cc2)cc1,-6.47% (inactive)
13,COc1cc(Cl)ccc1OCc1cc(C(=O)N(C)CCc2c(C)n[nH]c2C)no1,0.863% (inactive)
14,CC(C)C[C@H](NC(=O)C1CC(=O)N(c2ccc3c(c2)OCCO3)C1)C(=O)NC1CCCC1 (some centres not stated),2.95% (inactive)
15,COc1ccc(Cl)cc1NC(=O)CN(C)C(=O)CCCc1c[nH]c2ccccc12,-4.62% (inactive)
16,CC(C)CC(CC(C)C)=NNC(=O)c1ccc(CSc2nncn2C)cc1,-0.775% (inactive)
17,O=C(c1cc(-c2ccco2)nc2ccccc12)N(Cc1nnc(-c2ccc(Cl)cc2)o1)C1CC1,0.193% (inactive)
18,CN(CC(=O)Nc1ccc(Cl)c(C(F)(F)F)c1)C(=O)CCC(=O)c1ccccc1,-4.75% (inactive)
19,Cn1ncc(N2CCN(S(=O)(=O)c3ccc(Br)cc3)CC2)c(Cl)c1=O,1.01% (inactive)
20,CC(C)OP(=O)(OC(C)C)C(Nc1ccccc1)c1cccc([N+](=O)[O-])c1 (configuration not stated),-3.25% (inactive)
21,CC(=O)N(c1ccc2oc(=O)sc2c1)S(=O)(=O)c1ccc(C)cc1,-5.77% (inactive)
22,Clc1ccc(C[n+]2cc(-c3ccc(Cl)cc3)n3c2CCC3)cc1,0.956% (inactive)
23,COC(=O)[C@@H]1C[C@@]2(O)[C@@H](O)[C@@H](O)[C@@H](O)C[C@H]2N1Cc1ccc(C)s1,0.0295% (inactive)
24,COc1ccccc1NS(=O)(=O)c1ccc(C)c(C(=O)NNC(=O)c2csc(N3CCOCC3)n2)c1,-8.59% (inactive)
25,CC(=O)OC1CCC2C3CCC4=C(CC(F)C(=O)C4)C3CCC12C (configuration not stated),0.416% (inactive)
26,Cc1ccc(S(=O)(=O)N2CCCC2C(=O)NCc2ccco2)cc1 (configuration not stated),-4.52% (inactive)

row,Compound,"activity change, negative = inhibition"
1,CS(=O)(=O)N1CCCC(C(=O)N2CCOCC2)C1 (configuration not stated),-5.04% (inactive)
2,CCCN1C(=O)C(NC(C)=O)c2cc(OC)ccc21 (configuration not stated),-3.66% (inactive)
3,O=C(NC1CCCC1)C(c1ccc(N2CCOCC2)cc1)N(C(=O)c1ccco1)c1ccccc1F (configuration not stated),1.97% (inactive)
4,O=C(Nc1ccccc1-c1nnn(CC(=O)N2CCCc3ccccc32)n1)c1cccc(Cl)c1,-0.614% (inactive)
5,CC(C)C(O)C1CCN(Cc2nc(Cc3ccccc3Cl)no2)CC1 (configuration not stated),0.208% (inactive)
6,O=C(Nc1ccc2c(c1)nc1n2CCCCC1)c1cc(S(=O)(=O)N2CCOCC2)ccc1Cl,-2.8% (inactive)
7,C=CCn1c(COc2ccc(F)cc2)nnc1SCC(=O)Nc1cccc(S(N)(=O)=O)c1,0.597% (inactive)
8,CCc1c(O)nc(SCC(=O)Nc2ccccc2)n(C(C)CC)c1=O (configuration not stated),-0.227% (inactive)
9,COc1cc(OC)cc(C(=O)NNC(=O)Cc2cccs2)c1,-8.25% (inactive)
10,Cc1cc(C)cc(-c2nnc(SCC(=O)NC3CC3)o2)c1,-1.42% (inactive)
11,CCc1cccc(C)c1NC(=S)N(CCCN1CCN(C)CC1)Cc1cccs1,0.428% (inactive)
12,COc1cccc(NC(=O)Cn2c3ccc(F)cc3c3nc4n(c(=O)c32)CCS4)c1,-1.9% (inactive)
13,O=S(=O)(NN=C1CCCCCCC1)c1ccc(Br)cc1,-4.04% (inactive)
14,Cn1c2ccccc2n2c(=O)c(=O)n(CC(=O)c3ccc(F)cc3)nc12,-8.82% (inactive)
15,CCOc1ccc(NC(=O)COc2ccc(C(=O)N3CCC(C(N)=O)CC3)cc2OC)cc1,-2.07% (inactive)
16,CC(NS(=O)(=O)c1ccccc1)c1n[nH]c(=S)n1-c1ccccc1 (configuration not stated),-0.439% (inactive)
17,O=C(O)C1CCCCC1C(=O)N1CCN(S(=O)(=O)c2ccc(F)cc2)CC1 (configuration not stated),-1.03% (inactive)
18,COc1ccc(OCc2n[nH]c(=S)n2N)cc1,-2.95% (inactive)
19,Cc1ccccc1-n1cc(CNC(=O)CC2C(=O)NCCN2C/C=C/c2ccccc2)cn1 (configuration not stated),-0.0281% (inactive)
20,CN1CCCN(C(=O)C2CCCCC2)CC1,1.06% (inactive)
21,CCc1nc(SCC(=O)Nc2ccccc2OC)n[nH]1,-2.89% (inactive)
22,CC(=O)N(CN1C(=O)C2CC=CCC2C1=O)c1cccc(Cl)c1 (configuration not stated),-7.15% (inactive)
23,O=C(O)CCN(Cc1ccccc1)S(=O)(=O)c1c(Cl)cccc1Cl,-5.83% (inactive)
24,CSc1nc2nc(-c3cccc(C(F)(F)F)c3)ccn2n1,-3.61% (inactive)
25,CC(=O)n1cc([C@@H]2C=C(C(=O)N3CCN(Cc4ccc5c(c4)OCO5)CC3)O[C@H](OCc3ccc(CO)cc3)C2)c2ccccc21,-8.1% (inactive)
26,CC(=O)N1CCOc2ccc(S(=O)(=O)N3CCC(C(=O)Nc4ccccc4F)CC3)cc21,-0.326% (inactive)

row,Compound,"activity change, negative = inhibition"
1,COc1ccc(Cl)cc1NS(=O)(=O)c1cccc(C(=O)NCC2CCCO2)c1 (configuration not stated),0.431% (inactive)
2,CC1=C2C(=O)OC(c3ccoc3)C2(C)CCC1 (configuration not stated),-4.59% (inactive)
3,C/C(=N\N1CCN(Cc2ccc(C)cc2)CC1)c1ccco1,-3.85% (inactive)
4,O=C1CCC(=O)N1CCOP1(=O)COc2ccccc2OC1,2.82% (inactive)
5,O=C1c2ccccc2NC(c2ccccc2O)N1NS(=O)(=O)c1ccccc1 (configuration not stated),-1.04% (inactive)
6,COc1cccc(C(=O)Nc2cc3c(cc2Br)OCCCO3)c1,-0.834% (inactive)
7,COc1ccccc1C(=O)Nc1ccnn1C1CCN(C(=O)C(C)(C)C)CC1,-1.4% (inactive)
8,O=C(CCSc1ccccc1)NCCSc1ccccn1,-1.87% (inactive)
9,CCCCC(=O)NC(c1ccc(OC)c(OC)c1)c1ccc2cccnc2c1O (configuration not stated),-0.51% (inactive)
10,CN(C)CCNC(=O)c1ccc(Cl)c2cc3ccccc3nc12,-5.17% (inactive)
11,CCCCN(C(=O)CSCC(=O)Nc1ccc(OC)cc1)c1c(N)n(CCC)c(=O)[nH]c1=O,-0.275% (inactive)
12,C=CCN1C(=O)C(Cc2ccc(OCC)cc2)SC1=Nc1ccc(C(=O)O)cc1 (configuration not stated),-2.96% (inactive)
13,O=C(O)CN(Cc1ccco1)S(=O)(=O)c1ccc(F)cc1,-0.137% (inactive)
14,CCN(CC)S(=O)(=O)c1cccc(NC(=O)c2ccc(S(=O)(=O)N3CCCC3)cc2)c1,-3.29% (inactive)
15,CC(NCCO)C(=O)C12CC3CC(CC(C3)C1)C2 (configuration not stated),-5.36% (inactive)
16,COCCNC(=O)C(OC(=O)c1cccs1)c1ccc(F)cc1 (configuration not stated),-1.42% (inactive)
17,O=C1NC(Nc2nc3ccccc3s2)(C(F)(F)F)C(=O)N1C1CCCCC1 (configuration not stated),-3.48% (inactive)
18,COC(=O)c1cc(NC(=O)CC2C(=O)NCCN2C(=O)c2ccc(F)cc2)cc(C(=O)OC)c1 (configuration not stated),-6.53% (inactive)
19,Cc1occc(=O)c1OCc1c(Cl)cccc1Cl,-1.89% (inactive)
20,CCCCc1ccc(NS(=O)(=O)c2cccc(C(=O)N3CCCN(C)CC3)c2)cc1,-4.27% (inactive)
21,CCC(=O)N1c2ccc(S(=O)(=O)NCc3ccco3)cc2CC1C (configuration not stated),-2.03% (inactive)
22,Cc1nnc(SCCCCSc2nnc(C)c(=O)[nH]2)[nH]c1=O,-1.02% (inactive)
23,CCOC(=O)c1cccc(NC(=O)CCc2nnc3ccc(N4CCOCC4)nn23)c1,-10.9% (inactive)
24,CCCC[C@H]1COCCS(=O)(=O)N1Cc1cccc(Cl)c1,1.87% (inactive)
25,C/C=C/c1ccc(OCC(=O)NNC(=O)CN(C)S(=O)(=O)c2ccc(C)cc2)c(OC)c1,-5.6% (inactive)
26,CC(C)(C)c1cc(NC(=O)NN2CCOCC2)nn1-c1c(Cl)cc(Cl)cc1Cl,-4.53% (inactive)

row,Compound,"activity change, negative = inhibition"
1,COc1ccc(OC)c(C(O)c2nc3ccccc3n2C)c1 (configuration not stated),0.975% (inactive)
2,NC(=O)C1(N2CCCC2)CCN(Cc2ccccc2)CC1,-2.04% (inactive)
3,CCOC(=O)C1CN(S(=O)(=O)c2ccc(F)cc2)C1,-0.508% (inactive)
4,CC(C)(C)n1cnnc1Sc1ccc([N+](=O)[O-])cn1,-5.76% (inactive)
5,O=C(COC(=O)/C=C/c1cccc(Cl)c1)NCc1cccs1,-1.32% (inactive)
6,Cc1onc(-c2c(F)cccc2Cl)c1C(=O)Nc1cccc(S(=O)(=O)N2CCCCC2)c1,-3.61% (inactive)
7,CSc1sc(C(=O)NC(=O)NCc2cccnc2)c(C)c1-c1ccon1,-1.8% (inactive)
8,Cc1nn(-c2ccccc2)c2c1C(c1cccc([N+](=O)[O-])c1)N(c1ccccc1)C(=O)N2 (configuration not stated),-1.94% (inactive)
9,CC1(C)C2CCC13CS(=O)(=O)NC3C2 (configuration not stated),-2.1% (inactive)
10,Cc1nc(Nc2ccccc2C)c2cnn(C)c2n1,-1.3% (inactive)
11,O=C1N[C@@H](Cc2ccccc2)C(=O)N2[C@@H]3N(S(=O)(=O)c4ccc(F)cc4)c4ccccc4[C@]3(Br)C[C@@H]12,0.056% (inactive)
12,CCC1=C(OC(=O)N(CC)CC)N2C(=O)OC(=NCC3CC3)[C@]2(C)[C@H]2C1=CC[C@H]1C(=O)N(CC(=O)OC)C(=O)[C@H]12,-10.6% (inactive)
13,CC(C)N1CCc2c(sc(NC(=O)Cc3ccccc3)c2C#N)C1,-2.3% (inactive)
14,C#CCCCc1nc2ccccc2c(=O)n1N,-1.38% (inactive)
15,CCCCN1CC(CO)Oc2cccc(F)c2S1(=O)=O (configuration not stated),-5.79% (inactive)
16,CCCc1nc(SCC(=O)Nc2ccccc2OC)c2c(=O)n(C)c(=O)n(C)c2n1,0.785% (inactive)
17,CC(=O)Nc1cccc(NC(=O)CSc2nccn2Cc2ccc(F)cc2)c1,-2.24% (inactive)
18,N#Cc1cccc(OC(=O)c2ccc3c(=O)n4c(nc3c2)CCC4)c1,-3.21% (inactive)
19,CSc1ccccc1NC(=O)CN(C)CC(=O)Nc1cccc(Br)c1,0.804% (inactive)
20,CN(C)/C(=N\OC(=O)c1ccccc1)c1nonc1N,-1.1% (inactive)
21,CCOc1ccc(NC(=O)[C@H](C)NC(=O)C2CC(=O)N(c3ccc(OC)cc3)C2)cc1 (some centres not stated),-2.26% (inactive)
22,COc1cc(C2NC(=O)NC(c3ccccc3)=C2C(C)=O)c(Br)cc1OCC(N)=O (configuration not stated),1.51% (inactive)
23,Cc1ccc(C(NC(=O)N2CCCC2)C(Cl)(Cl)Cl)cc1F (configuration not stated),0.175% (inactive)
24,CCn1c(CC(=O)Nc2ccccc2C)nnc1SCC(=O)NC1=NCCS1,0.499% (inactive)
